The source made the active and inactive calls. How the source made its calls: active means hit-call score of the fitted dose curve at least 0.9, where 1 is the maximum; inactive means score below 0.9.
Assay: BSK_BE3C_SRB: Viability Assessment in the BioMAP Diversity Plus: BE3C Assay (AID 2283028);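 on AC50: fitted both ways so AC50 may mark signal gain or loss versus DMSO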
Settings: primary human bronchial epithelial cells
Experimental: BSK_BE3C is a cell-based, multiplexed-readout assay that uses bronchial epithelial cell, a human lung primary cell, with measurements taken at 24 hours after chemical dosing in a 96-well plate.BSK_BE3C_SRB is an assay component measured in the BSK_BE3C assay. It measures 0.1% sulforhodamine related to cell death using Sulforhodamine staining technology.Data from the assay component BSK_BE3C_SRB was analyzed into 1 assay endpoint. This assay endpoint, BSK_BE3C_SRB, was analyzed with bidirectional fitting relative to DMSO as the negative control and baseline of activity. Using a type of viability reporter, gain or loss-of-signal activity can be used to understand changes in the signaling. Furthermore, this assay endpoint can be referred to as a primary readout, because this assay has produced multiple assay endpoints where this one serves a signaling function. To generalize the intended target to other relatable targets, this assay endpoint is annotated to the cell morphology intended target family, where the subfamily is cell conformation.
The levels of cell surface (or secreted, indicated by the prefix "s") biomarker endpoints were measured by ELISA. Overt cytotoxicity to cells in confluent adherent cultures (all systems other than the BT system) was assessed by measuring total protein levels using sulforhodamine B (SRB) staining in parallel cultures at the time of biomarker measurements, indicated as SRB endpoints. For proliferation assays for adherent cell types, individual cell types are cultured at sub-confluence and relative cell numbers quantified by SRB staining at time points optimized for each system (48 h: 3C and CASM3C systems; 72 h: BT and HDF3CGF systems; 96 h: SAg system). SRB was performed by staining cells with 0.1% SRB after fixation with 10% TCA and reading wells at 560 nm.Viability and proliferation of PBMC (T cells) was quantified by Alamar Blue reduction for the SAg and BT systems. For PBMC viability (referred to as PBMC Cytotoxicity within the assay endpoint names), cells were plated (75,000/well in a 96-well plate) and then chemical samples added for 1 h before addition of activators, SEB and TSST-1 (20 ng/mL final concentration each). Cells were incubated for 90 h. Then, Alamar Blue (20 uL/well) (Invitrogen, Cat DAL1100) was added for 6 h, and the plates were read with a fluorescence microplate reader at 546/580 nm (excitation/emission). For PBMC proliferation, cells were plated and activated as above but incubated for only 16 h prior to addition of Alamar Blue. Plates were read after 6 h.
With Cc1cc(F)ccc1-c1cc(N2CC[C@@H](O)[C@H]2CO)ncc1N(C)C(=O)C(C)(C)c1cc(C(F)(F)F)cc(C(F)(F)F)c1 the AC50 was 12.9 µM (active). For CN1C(=O)N(c2ccccc2Br)Cc2cnc(Nc3ccc4c(c3)OCC(CO)O4)nc21 (stereo not given), the AC50 was 28.1 µM (active). With O=c1c(-c2ccc(O)cc2)coc2cc(O)cc(O)c12 the outcome was “inactive”. In the case of COc1cccc([C@H](O)C2CCN(CCc3ccc(F)cc3)CC2)c1OC, the outcome is reported as “inactive”. For Cc1ccc2oc(CN(Cc3ccccc3)C(=O)Nc3c(F)cc(F)cc3F)c(-c3ccc(Cl)cc3)c2c1, the outcome was “inactive”. For O=c1ccc2ccccc2o1, the outcome was “inactive”. In the case of CC1=CC(=O)/C(=C(/C)O)C(=O)O1, the outcome is reported as “inactive”. With CC1(C)NC(=O)N(c2ccc([N+](=O)[O-])c(C(F)(F)F)c2)C1=O the outcome was “inactive”. With CCCC(=O)OCCC(C)C the outcome was “inactive”. In the case of Oc1ccc2ccccc2c1, the outcome is reported as “inactive”. In the case of Cc1cccc2ccccc12, the outcome is reported as “inactive”. For CC/C(=C(/CC)c1ccc(O)cc1)c1ccc(O)cc1, the AC50 was 33.6 µM (active). In the case of CCCCCCCCN(C)CCCCCCCC, the outcome is reported as “inactive”. In the case of CN1C(=O)CC[C@H]1c1cccnc1, the outcome is reported as “inactive”. In the case of O=C(OCCCCCCOC(=O)c1ccccc1)c1ccccc1, the outcome is reported as “inactive”. In the case of CC(=O)N1CCN(c2ccc(OC[C@H]3CO[C@](Cn4ccnc4)(c4ccc(Cl)cc4Cl)O3)cc2)CC1, the outcome is reported as “inactive”. In the case of CN(C)C(=O)C1(N2CCCCC2)CCN(CC[C@@]2(c3ccc(Cl)c(Cl)c3)CN(C(=O)c3ccccc3)CCO2)CC1, the AC50 is reported as 26.6 µM (active). For CCCCCCCC[Si](OCC)(OCC)OCC, the outcome was “inactive”. In the case of COc1cc(C(=O)NC2CCN(C)CC2)ccc1Nc1ncc2c(n1)N(C1CCCC1)CC(F)(F)C(=O)N2C, the AC50 is reported as 28.2 µM (active). For Cc1oc2c(NC(=O)c3c(Cl)cccc3Cl)cccc2c1C(C)(C)O, the outcome was “inactive”. In the case of C[C@]12CC[C@@H]3c4ccc(O)cc4CC[C@H]3[C@@H]1CCC2=O, the outcome is reported as “inactive”. For CCO[Si](CCCNC(N)=O)(OCC)OCC, the outcome was “inactive”. With Cc1c2ccccc2c(C)c2c1ccc1ccccc12 the outcome was “inactive”. In the case of CN(C)c1ccc(C(=C2C=CC(=[N+](C)C)C=C2)c2ccc(N(C)C)cc2)cc1, the AC50 is reported as 7.72 µM (active). For CCCCCCCCOC(=O)c1cc(O)c(O)c(O)c1, the AC50 was 33.6 µM (active). With CCCOC(=O)c1cc(O)c(O)c(O)c1 the outcome was “inactive”. With CCOC(=O)O[C@H](C)OC(=O)c1ccc2c(c1)cc(C(=O)NC1CCN(C(C)C)CC1)n2Cc1cc(-c2ccc(Cl)s2)on1 the AC50 was 6.07 µM (active). In the case of CCN(CC)C(=O)c1cc(S(=O)(=O)Cc2ccccc2)c(N2CCC(c3ccccc3)CC2)cc1N(CC)CCN(C)C, the AC50 is reported as 11 µM (active). With CCN(Cc1cccnc1)C(=O)c1cccc(Cl)c1[C@]1(C)C(=O)N(Cc2ccc(OC)cc2OC)c2ccc(Cl)cc21 the outcome was “inactive”. In the case of O=C(O)Cn1c(=O)n(Cc2ccc(Br)cc2F)c(=O)c2ccc(Cl)cc21, the outcome is reported as “inactive”. With CC[C@H](NC(=O)c1cc(F)ccc1NS(=O)(=O)c1cccc2cccnc12)c1ccccc1 the outcome was “inactive”. For CCCCCCCCCCCCO, the AC50 was 31.9 µM (active). For Cc1occc1C(=O)Nc1ccc(C(=O)N2CCC(F)(F)/C(=C\C(=O)N3CCC(N4CCCCC4)CC3)c3ccccc32)cc1, the outcome was “inactive”. For CCN(Cc1cccc(S(=O)(=O)O)c1)c1ccc(C(=C2C=CC(=[N+](CC)Cc3cccc(S(=O)(=O)O)c3)C=C2)c2ccccc2S(=O)(=O)[O-])cc1, the outcome was “inactive”. For NCc1cccc(C2CCN(C(=O)c3ccc(C#Cc4ccccc4F)o3)CC2)c1, the AC50 was 15.4 µM (active). In the case of c1ccc(C[n+]2cccc3ccccc32)cc1, the outcome is reported as “inactive”. In the case of O=c1[nH]sc2ccccc12, the AC50 is reported as 37.1 µM (active). With O=C=NCCCCCCN=C=O the outcome was “inactive”. For C[C@]12CC[C@@H]3c4ccc(O)cc4CC[C@H]3[C@@H]1CC[C@H]2O, the outcome was “inactive”. With Cc1ccc(C(C)C)cc1 the outcome was “inactive”.

— PubChem BioAssay (EPA / NIEHS)
